Cycloheximide cs: counter-screen for Shiga toxin inhibitors: cycloheximide protein synthesis inhibition | cell reporter, cycloheximide protein synthesis inhibition counterscreen | max response, % | hit rate 12% among 300,000; in the data active = max response mostly above about 13%, no sharp cut-off; inactive = mostly below about 14%; note: read at 38.3 µM for the half of the compounds with a filed dose; 0% is about no effect
Shiga inhibitor: inhibitors of Shiga toxin in Vero cells; Vero cells, Shiga toxin protein synthesis inhibition reporter; inhibition, % at 38.7 µM; hit rate 9.2% among 290,000; AID 2315; in the data active = inhibition mostly above about 28%, no sharp cut-off; inactive = mostly below about 43%; note: 0% is about no effect
Pf growth 96h: inhibits malaria parasite growth, 96 h; hit rate 6.9% among 320,000; P. falciparum luciferase reporter growth, 96 h; Potency, µM (doses to about 28.7 µM), for the others: at the highest dose activity change, negative = inhibition, usual class: inhibitors; AID 504834; note: potency is the fitted concentration of half-maximal effect; % is set by controls: 0 for no effect and ±100 for the full control effect
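Readout is luminescence from an integrated firefly luciferase in P. falciparum. Red cells, 2% hematocrit and 0.05% parasitemia final, were cultured with compound through two parasite generations (96 hours) at 37 C, 5% CO2.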
Pf growth 48h: P. falciparum growth inhibition at 48 hours (one generation) | P. falciparum luciferase growth in erythrocytes, 48 h | Potency, µM (doses to about 28.7 µM), for inactives: at the highest dose activity change, negative = inhibition, actives largely listed as inhibitors | hit rate 5.9% among 310,000 | AID 504832; note: potency is the fitted concentration of half-maximal effect; % is set by controls: 0 for no effect and ±100 for the full control effect
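Here the parasites carry a stable luciferase gene and grow inside erythrocytes in Albumax-based RPMI medium with compound for one erythrocytic cycle. Activity is scored as loss of luminescent signal.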
Numbers without * were called inactive; i = inactive; ? = inconclusive; . = not tested or not shown; [ ] = another dose, or the depositor's remark. Only some compounds are listed: those with a hit (about 21% of all), similar ones and a draw of the others. Unless noted, calls come from the whole dose curve; as a rule, active = well fitted inhibition curve with a large enough effect; inconclusive = small, poorly fitted or top-dose-only effect, or another doubt; inactive = no such curve, though single readings can be large or run the other way.

SMILES | Cycloheximide cs | Shiga inhibitor | Pf growth 96h | Pf growth 48h
Cc1c(C(=O)N2CCc3ccccc3C2)oc2ccc(Br)cc12 | . | . | 1% | ?
Cn1c(N)c(C(=O)COC(=O)C2CCCCC2)c(=O)n(C)c1=O | 4 | -8 | 24% | .
O=C(NCC1CCCO1)C(c1ccc(F)cc1)N(CC1CCCO1)C(=O)c1ccc(-c2ccccc2)[nH]1 (stereo not drawn) | -2 | -3 | 26% | 2.1µM*
Cc1cccc(NCc2cc(Cl)ccc2O)n1 | 12 | -2 | -14% | 6.6µM*
O=C(c1ccc(Br)o1)N1CCN(c2ccccn2)CC1 | 9 | 15 | 2% | -27%
O=C(O)c1cc(-c2cccc(Cl)c2)nc2nc(N3CCCCC3)sc12 | -3 | 9 | -25% | -17%
O=C1C2C3C=CC(C3)C2C(=O)N1CCCCCCN1C(=O)C2C3C=CC(C3)C2C1=O (stereo not drawn) | 48* | 68* | -15% | 138%
CCOc1ccc2ccccc2c1CNCCc1ccc(S(N)(=O)=O)cc1 | -2 | 24 | ? | 12µM*
Cc1ccc(S(=O)(=O)c2c(N)n(/N=C/c3ccco3)c3nc4ccccc4nc23)cc1C | -9 | -12 | 3.3µM* | 2.1µM*
CCc1cccc(NC(=O)CCc2c(C)nn(-c3ccc(N4CCOCC4)nn3)c2C)c1 | 26* | 27 | 4% | ?
N#Cc1ccccc1NC(=O)CSc1cn[nH]n1 | 2 | 19 | 0% | 4%
O=C(NCCNC(=O)c1cc(Cl)ccc1Cl)c1ccco1 | -6 | -14 | 29% | 0%
O=C(Nc1ccc2c(c1)OCO2)Nc1ccc(Cl)cc1Cl | 28* | 64* | 109% | .
O=[N+]([O-])c1ccccc1CCc1cnc(Cl)s1 | -2 | -3 | 21% | -2%[0.00184 µM]
CCCSc1nc(N)c2c3c(sc2n1)CN(C)CC3 | 16 | 35 | ? | ?
COc1ccc(S(=O)(=O)CCc2nc3ccccc3s2)cc1 | -2 | 12 | 3% | .
Oc1ccc(/C=N/Nc2ccccc2)cc1 | 1 | 24 | -17% | -23%
COc1ccc(NC(=O)c2ccc(-c3nn(C)c(=O)c4ccccc34)cc2)cc1C(N)=O | 1 | -13 | -4% | ?
Cc1cccnc1NC(=O)c1ccc(COc2ccccc2)o1 | 19 | 29 | 45% | 33%
COc1cc(CNC(=O)C2CCC(=O)N(C3CCCCCC3)C2)cc(OC)c1 (stereo not drawn) | -2 | -8 | ? | 30%
Cc1ccc(CNC(=O)CCCc2cn(C)c3ccccc23)cc1 | -2 | 3 | ? | -4%
COc1ccc(C(=O)N2CCC(N3CCN(c4ccccc4)CC3)CC2)cc1OC | -2 | -4 | 37% | -18%
Cc1ccc2nc(/C(C#N)=C\c3ccc(Oc4ccc([N+](=O)[O-])cn4)cc3)[nH]c2c1 | 1 | 12 | ? | 9.3µM*
CCOc1ccc2nc(N/C(N)=N/C(=S)Nc3ccc(C)c(C)c3)nc(C)c2c1 | -6 | 7 | 6.6µM* | 6.6µM*
Cn1c2ccsc2c2cnn(Cc3ccccc3F)c(=O)c21 | 4 | 59 | . | .
SMILES | Cycloheximide cs | Shiga inhibitor | Pf growth 96h | Pf growth 48h
CC1(C)CN=C(Nc2ccc(F)c(Cl)c2)S1 | 7 | 13 | ? | ?
COc1ccc(C)cc1NC(=O)CSc1nnc(-c2ccco2)n1Cc1ccco1 | 13 | 17 | 10µM* | -19%
CC1=C(C(=O)Nc2cc(C(=O)NCCCOC(C)C)ccc2C)SCCO1 | 0 | -7 | 2% | 6%
CCOc1ccc(-c2c(C(=O)N/N=C/c3ccc(O)cc3)nnn2-c2nonc2N)cc1 | -3 | 29 | 35% | 5%
O=C(Nc1ccc([N+](=O)[O-])cc1)Nc1ccc2c(c1)OCCO2 | 55* | 129* | -10% | 181%
CCc1ccc(OCC(=O)N2c3ccccc3CCc3ccccc32)cc1 | -3 | -6 | i | 9.3µM*
Cc1ccc(C(=O)O)cc1NC(=O)Nc1ccc2c(c1)OCO2 | 20* | 73* | 7% | 100%
CCn1ccnc1CN1CCCC(C(=O)c2cc(Cl)ccc2OC)C1 (stereo not drawn) | -1 | -3 | 14% | 21%
CC1CN=C(Nc2ccccc2)S1 (stereo not drawn) | 9 | 8 | 54% | 5%
Cc1ccc(C(=O)Nc2ccc(N3CCN(C(=O)c4ccco4)CC3)cc2)c(Cl)c1 | 3 | -4 | 9% | 13µM*
COc1ccc(OCC(=O)C2CC2)c(C#N)c1 | 27* | 26 | 234% | 1.9µM*
O=C(CN1CCN(CCC(=O)Nc2ccccc2F)CC1)Nc1ccc(Cl)cc1 | 7 | 8 | 35% | ?
COc1ccc(C2=NOC(C(=O)NCc3ccccc3)C2)cc1 (stereo not drawn) | 5 | 34* | 7.4µM* | ?
CCN1C(=O)[C@@H]2[C@@H](c3ccc(-c4cccc(Cl)c4)c(OC)c3)N3CCCC[C@@]3(C(=O)OC)[C@@H]2C1=O | . | . | 3.7µM* | 10µM*
COc1cccc(N(C(=O)c2ccco2)C(C(=O)NC2CCCC2)c2cccnc2)c1 (stereo not drawn) | 2 | 13 | -12% | ?
O=C(NC(=S)NC1CCS(=O)(=O)C1)c1ccccc1Br (stereo not drawn) | 10 | -15 | 5.9µM* | -4%
CC(C)(C)n1nc(-c2ccc(F)cc2)c2c(N)ncnc21 | -4 | -9 | 15µM* | 12µM*
CC(C)c1ccc(NC(=S)N2CCN(Cc3ccccc3)CC2)cc1 | 12* | 36 | 19% | 10%
COC(=O)CCCNC(=O)c1ccc2nc(Cc3ccc(OC)cc3)oc2c1 | 14* | 60 | 33% | 0%
COc1ccc(-c2csc(/N=C/N(C)C)n2)cc1OC | 18* | 42 | 70% | 80%
OCCC1CN(Cc2nc3ccc(F)cc3[nH]2)CCN1C1CCCC1 (stereo not drawn) | 7 | -8 | 3% | 11%
O=C(CCNS(=O)(=O)c1ccc(Cl)cc1)Nc1ccncc1 | -7 | 3 | 7% | -4%
O=C(CSc1ccccc1)Nc1ccc(C(=O)Nc2ccc(O)cc2)cc1 | 19 | 2 | 21% | 5%
CC(=O)N[C@@H](CC(C)C)C(=O)N[C@@H](CC(C)C)C(=O)N[C@H](C=O)CCCN=C(N)N | -4 | 5 | . | .
CC(=O)c1ccc(N2CCc3ccccc3C2)c([N+](=O)[O-])c1 | 30* | 76* | 86% | 92%
SMILES | Cycloheximide cs | Shiga inhibitor | Pf growth 96h | Pf growth 48h
CC(C)(C)Nc1nc(NN)nc(NC(C)(C)C)n1 | -1 | -23 | ? | ?
COc1ccc(C)cc1N(C(=O)c1ccco1)C(C(=O)NC1CCCC1)c1ccc(N2CCOCC2)cc1 (stereo not drawn) | -2 | -2 | ? | ?
CN(C(=O)COC(=O)c1cc(S(=O)(=O)N2CCOCC2)ccc1Cl)C1CCS(=O)(=O)C1 (stereo not drawn) | . | . | 30% | -7%
Cc1sc(NC(=O)c2ccco2)c(C(c2cccnc2)N2CCN(CCO)CC2)c1C (stereo not drawn) | -1 | -3 | ? | ?
CCOc1ccc(S(=O)(=O)N2CCC(C(=O)NCC3CCCO3)CC2)cc1C (stereo not drawn) | -7 | 22 | 2.3µM* | 10%
CC1(C)Cc2c(cnn2-c2cccc(F)c2)C(NC(=O)c2csnn2)C1 (stereo not drawn) | -1 | -6 | 6.6µM* | 39%
c1ccc(OCc2nc3ccccc3s2)cc1 | 61* | 68* | -23% | 338%
CC(C)CCN(C(=O)CCSc1ccc(F)cc1)c1c(N)n(Cc2ccccc2)c(=O)[nH]c1=O | . | . | ? | 9.3µM*
CCOc1ccc(S(=O)(=O)Oc2ccc3ccccc3c2)cc1 | 29* | 43* | -2% | 45%
NC(=O)N(N)c1nc(N2CCCC2)nc(N2CCCC2)n1 | . | . | -17% | 11%

Source: PubChem (National Center for Advancing Translational Sciences (NCATS))
